The results in this text go back to PubChem BioAssay.

Assay [1] in a line: stimulators of nuclear beta-catenin in C2C12, primary screen, imaging, WNT3A-conditioned medium, mouse C2C12, NPC library (AID 1117326; in the data active = nuclear beta-catenin stimulation mostly above about 4.2%, no sharp cut-off; inactive = mostly below about 10%). The following applies: stronger effect = higher value.
The nature of assay [2]: stimulators of insulin release from INS-1E, primary screen, cell-based, 5 mM glucose, NPC library (AID 1117329;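 active = compound raises insulin release from rat beta cells at 5 mM glucose, no numeric limit stated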). The following applies: rat INS-1E insulin secretion, at 10 µM, stronger effect = higher value.
Assay [3] is described as follows: growth inhibition of GSK3B-pretreated HCT116 cells – cell-based, CellTiter-Glo, 0.2 to 20 µM (AID 1117336;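 active = compounds lowering colon cancer cell viability after pretreatment blocking the GSK3B kinase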). The following applies: HCT116 viability after GSK3B inhibitor, at 20 µM, stronger effect = higher value. A general note: Cellular ATP, detected with luciferase, serves as a proxy for viable cell number.
Assay [4] is described as follows: inhibition of endothelial tube formation, primary screen, imaging, VEGF stimulated, CD31 staining, tube area, NPC library (AID 1117340;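 active = compound that reduces growth-factor-driven endothelial tube area in a mixed cell culture, no cutoff stated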). Conditions: VEGF-stimulated ADSC/ECFC co-culture, at 10 µM, stronger effect = higher value.
Assay [5] in a line: glucagon-like peptide 1 release enhancers, primary assay, NCI-H716 cell line, NPC library (AID 1117341;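 active = compound raises GLP1 secretion from the human gut endocrine cells, with no numeric limit stated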). Conditions: NCI-H716 cells, at 10 µM, stronger effect = higher value.
Assay [6] is described as follows: HCT116 colon cancer cell growth inhibition, primary screen, CellTiter-Glo luminescence, NPC library (AID 1117342;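 active = compounds that lower survival of HCT116 colon cancer cells in the luminescence readout, no numeric limit stated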). Conditions: at 20 µM (top of the series).
Assay [7] in a line: CellTiter-Glo luminescent readout of SW480 viability loss, NPC library primary (AID 1117343;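 active = compounds that lower viability of the colon cancer cells in the luminescence readout, with no numeric limit stated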). The following applies: CellTiter-Glo luminescence; at 20 µM (top of the series) unless noted.
Assay [8] is described as follows: decreased DLD-1 cellular survival, CellTiter-Glo luminescent readout, NPC compound collection, primary HTS (AID 1117346;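 active = compounds that lower survival of DLD-1 colon cancer cells in the luminescence readout, no cutoff given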). Conditions: DLD-1 viability, CellTiter-Glo luminescence; at 20 µM (top of the series).
Assay [9] deals with NAD(+) hydrolase SARM1 (Homo sapiens) (UniProt Q6SZW1). Description: SARM1 TIR NADase inhibitors, cell lysate, NAD-Glo luminescence (AID 1508614;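 active = compound whose remaining NAD level is above about 45 nM, limit read from the data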;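 also: higher remaining NAD means stronger inhibition of SARM1 NADase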). The following applies: SAM-TIR HEK293T lysate NADase, at 1 µM, stronger effect = higher value.
Sequence of NAD(+) hydrolase SARM1 (Homo sapiens) (Q6SZW1 whole entry, looked up): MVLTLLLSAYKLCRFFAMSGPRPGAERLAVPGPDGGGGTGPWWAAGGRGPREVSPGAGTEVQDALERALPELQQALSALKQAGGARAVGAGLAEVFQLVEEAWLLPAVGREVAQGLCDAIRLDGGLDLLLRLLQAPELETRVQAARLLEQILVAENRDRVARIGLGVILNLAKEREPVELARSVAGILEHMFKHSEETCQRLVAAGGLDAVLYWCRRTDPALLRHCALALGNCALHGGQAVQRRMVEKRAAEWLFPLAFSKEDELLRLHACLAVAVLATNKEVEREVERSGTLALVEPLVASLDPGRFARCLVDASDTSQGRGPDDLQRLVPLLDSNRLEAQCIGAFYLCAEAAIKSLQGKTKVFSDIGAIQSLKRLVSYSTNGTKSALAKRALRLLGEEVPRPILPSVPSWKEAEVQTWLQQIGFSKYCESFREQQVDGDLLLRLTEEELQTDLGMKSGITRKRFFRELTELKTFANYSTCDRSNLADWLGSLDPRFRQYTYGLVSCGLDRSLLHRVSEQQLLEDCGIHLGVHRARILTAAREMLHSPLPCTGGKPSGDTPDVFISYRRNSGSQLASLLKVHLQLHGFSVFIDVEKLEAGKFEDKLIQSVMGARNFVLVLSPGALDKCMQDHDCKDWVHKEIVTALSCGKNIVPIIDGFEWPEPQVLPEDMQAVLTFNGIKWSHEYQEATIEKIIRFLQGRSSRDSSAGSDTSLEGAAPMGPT
Assay [10] can be described thus: ovarian cancer cell viability with rucaparib, profiling panel, oncology-focused library, rucaparib conditional (AID 1508598). The following applies: patient-derived ovarian cancer cells, CellTiter-Glo viability, 144 h, stronger effect = lower value.
The nature of assay [11]: hESC survival regulators, cell-based (AID 493140; call rule not given here;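 also: cells exposed to compounds for four days before counting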). The following applies: human embryonic stem cell survival screen; stronger effect = higher value.
The nature of assay [12]: liver-stage malaria parasite growth inhibition, primary screen, cell-based, HepG2, luciferase luminescence, HepG2 viability (AID 624349; in the data active = parasite load remaining mostly below about 12%, no sharp cut-off; inactive = mostly above about 10%;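 also: 100% = mean of DMSO negative control wells on the same plate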). Conditions: P. berghei liver stage in HepG2, luciferase luminescence, concentration not given here; parasite load remaining: stronger effect = lower value; viability: measured here: HepG2 viability without parasites.
Assay [13] in a line: survival rescue of mitochondrial mutant cells in low glucose, primary screen, MELAS cybrids, Rieske KO mouse fibroblasts, CellTiter-Glo (AID 1508586;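 active = mean z-score across replicates of 1.96 or higher in either the MELAS or the Rieske mutant cell line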;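 also: z relative to plate mean and SD of compound and empty wells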).

Values joined by “and” are separate entries in the source; they are usually repeats but may differ in a detail not shown here. Identical values can stand only once. Active and inactive are the calls of the source.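 The calls were made as follows, unless noted: active = normalized viability below 100% at a tested concentration; inactive = the rest.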

On to `Cc1ncc([N+](=O)[O-])n1C`, for which the nuclear beta-catenin stimulation is 1.7% (inactive) in assay [1] (at 10 µM) and 22.2% in assay [1] (stimulation, at 2 µM). Also, the insulin secretion stimulation in assay [2] is 4.1% (inactive). In assay [3], the viability decrease is 38.9% (inactive). Moreover, the tube area decrease in [4] was -11.6% (inactive). The GLP1 secretion stimulation in [5] was -0.5% (inactive). For the same molecule, the inhibition of viability in assay [6] is -2.3% (inactive). In addition, the values for the viability decrease (inhibition) in assay [7] and in assay [8] were -12.5% (inactive) and -4.4% (inactive), respectively. Besides, in assay [9], the remaining NAD was 10 nM (inactive).
`COc1ccc(-n2nc(CCC(=O)N(C)O)cc2-c2ccc(Cl)cc2)cc1`: the nuclear beta-catenin stimulation in assay [1] (at 10 µM) is 0.6% (inactive); in assay [1] (stimulation, at 2 µM), 0.2%. Also, the insulin secretion stimulation in [2] is 2.7% (inactive). Further, the viability decrease in [3] was 91.8% (active). In [4], the tube area decrease is 19.2% (inactive). Moreover, the GLP1 secretion stimulation in [5] was 9.1% (inactive). The inhibition of viability in assay [6] was 94.4% (active). In addition, the viability decrease (inhibition) in assay [7] is 130% (active); in [8], 102% (active). Also, in assay [9], the remaining NAD is 10 nM (inactive).
On to `O=c1[nH]c(=O)n([C@H]2CCCO2)cc1F`, for which the nuclear beta-catenin stimulation was 0.6% (inactive) in [1] (at 10 µM) and 0.4% in [1] (stimulation, at 2 µM). Also, the insulin secretion stimulation in assay [2] is -1.4% (inactive). The viability decrease in assay [3] is 6% (inactive). The tube area decrease in assay [4] was 3.6% (inactive). Moreover, the GLP1 secretion stimulation in [5] is -1.7% (inactive). For the same molecule, the inhibition of viability in assay [6] was 16% (inactive). For the same molecule, the viability decrease (inhibition) is 13.4% (inactive) in assay [7] and 11.5% (inactive) in [8]. The viability – broadly, a read-out of living cells in per cent, often relative to untreated cells – is 106% (inactive) in assay [10] (at 0.000305 µM, OCI-C5x cells, with rucaparib 10 µM, 100% = cells with rucaparib alone); 122% (inactive) in assay [10] (at 0.000305 µM, OCI-C5x cells, without rucaparib); 115% (inactive) in [10] (at 0.000305 µM, OCI-P5x cells, with rucaparib 20 µM, 100% = cells with rucaparib alone); 110% (inactive) in assay [10] (at 0.000305 µM, OCI-P5x cells, without rucaparib); 119% (inactive) in assay [10] (at 0.00122 µM, OCI-C5x cells, with rucaparib 10 µM, 100% = cells with rucaparib alone); 122% (inactive) in [10] (at 0.00122 µM, OCI-C5x cells, without rucaparib). The viability was 106% (inactive) in assay [10] (at 0.00122 µM, OCI-P5x cells, with rucaparib 20 µM, 100% = cells with rucaparib alone); 107% (inactive) in [10] (at 0.00122 µM, OCI-P5x cells, without rucaparib); 103% (inactive) in assay [10] (at 0.00488 µM, OCI-C5x cells, with rucaparib 10 µM, 100% = cells with rucaparib alone); 127% (inactive) in assay [10] (at 0.00488 µM, OCI-C5x cells, without rucaparib); 96% (active) in assay [10] (at 0.00488 µM, OCI-P5x cells, with rucaparib 20 µM, 100% = cells with rucaparib alone); 106% (inactive) in assay [10] (at 0.00488 µM, OCI-P5x cells, without rucaparib). Also, the viability was 107% (inactive) in assay [10] (at 0.0195 µM, OCI-C5x cells, with rucaparib 10 µM, 100% = cells with rucaparib alone); 121% (inactive) in [10] (at 0.0195 µM, OCI-C5x cells, without rucaparib); 94.8% (active) in [10] (at 0.0195 µM, OCI-P5x cells, with rucaparib 20 µM, 100% = cells with rucaparib alone); 99.2% (active) in assay [10] (at 0.0195 µM, OCI-P5x cells, without rucaparib); 104% (inactive) in assay [10] (at 0.0781 µM, OCI-C5x cells, with rucaparib 10 µM, 100% = cells with rucaparib alone); 112% (inactive) in assay [10] (at 0.0781 µM, OCI-C5x cells, without rucaparib). The viability in [10] (at 0.0781 µM, OCI-P5x cells, with rucaparib 20 µM, 100% = cells with rucaparib alone) is 106% (inactive); in [10] (at 0.0781 µM, OCI-P5x cells, without rucaparib), 107% (inactive); in [10] (at 0.313 µM, OCI-C5x cells, with rucaparib 10 µM, 100% = cells with rucaparib alone), 31.7% (active); in assay [10] (at 0.313 µM, OCI-C5x cells, without rucaparib), 24.1% (active); in [10] (at 0.313 µM, OCI-P5x cells, with rucaparib 20 µM, 100% = cells with rucaparib alone), 47.7% (active); in [10] (at 0.313 µM, OCI-P5x cells, without rucaparib), 16.2% (active). In addition, the viability in assay [10] (at 1.25 µM, OCI-C5x cells, with rucaparib 10 µM, 100% = cells with rucaparib alone) was 110% (inactive); in [10] (at 1.25 µM, OCI-C5x cells, without rucaparib), 115% (inactive); in [10] (at 1.25 µM, OCI-P5x cells, with rucaparib 20 µM, 100% = cells with rucaparib alone) it was 97.8% (active); in assay [10] (at 1.25 µM, OCI-P5x cells, without rucaparib), 97.2% (active); in assay [10] (at 5 µM, OCI-C5x cells, with rucaparib 10 µM, 100% = cells with rucaparib alone) it was 133% (inactive); in [10] (at 5 µM, OCI-C5x cells, without rucaparib), 111% (inactive). Further, the viability is 87.8% (active) in [10] (at 5 µM, OCI-P5x cells, with rucaparib 20 µM, 100% = cells with rucaparib alone) and 94.3% (active) in assay [10] (at 5 µM, OCI-P5x cells, without rucaparib).
As for `O=C1NCN(c2ccccc2)C12CCN(CCCC(c1ccc(F)cc1)c1ccc(F)cc1)CC2`, the survival in assay [11] was 0.417 (inactive). Moreover, the parasite load remaining in assay [12] is 45.3% (inactive) and 31.6% (inactive). Also, the viability in [12] was 89.8% and 100%. For the same molecule, the nuclear beta-catenin stimulation in assay [1] (at 10 µM) is 31.6% (inactive); in assay [1] (stimulation, at 2 µM), 2.1%. In [2], the insulin secretion stimulation was 2.5% (inactive). Also, the viability decrease in assay [3] was 99.7% (active). Moreover, the tube area decrease in assay [4] was 109% (active). For the same molecule, the GLP1 secretion stimulation in assay [5] is -0.5% (inactive). In addition, the inhibition of viability in assay [6] is 99.6% (active). In addition, the values for the viability decrease (inhibition) in [7] and in assay [8] were 103% (active) and 102% (active), respectively. For the same molecule, the z-score in assay [13] (MELAS cybrid survival, CellTiter-Glo 48 h, stronger effect = higher value) was -1.7 (inactive) and 0.321 (inactive); in assay [13] (Rieske KO mouse fibroblast survival, CellTiter-Glo 72 h) it was 0.391 and -0.284.
